Source: PubChem BioAssay (Tox21)
Records with an inconclusive call do not appear. Entries that show only a call come without a potency. Unmarked numbers belong to inactive results. The source made the active and inactive calls. Unless noted, the call rests on the fitted dose curve.

Key:
[1] = qHTS assay to identify small molecule antagonists of the vitamin D receptor (VDR) signaling pathway - cell viability counter screen (AID 743225; active means well fitted curve in the direction sought with a large enough effect in the repeat runs; an effect the other way counts as inactive or inconclusive; further: nearly all actives have a fitted effect of over 50% in size); conditions: VDR-bla HEK293T viability, CellTiter-Glo luminescence, 16 h; series mostly up to 61 µM
Procedure, shortened: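 Cytotoxicity toward the VDR-bla HEK 293T line was scored by ATP-based CellTiter-Glo luminescence, read in the wells already used for the beta-lactamase readout after 16 h compound treatment under 3 nM 1-alpha,25-dihydroxyvitamin D3 stimulation.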

[2] = qHTS assay to identify small molecule agonists of the NFkB signaling pathway - cell viability counter screen (AID 1159515); conditions: NFkB-bla ME-180 viability, CellTiter-Glo luminescence, 5 h; series mostly up to 61 µM; further: nearly all actives have a fitted effect of over 55% in size
Procedure, shortened: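 NFkB-bla ME-180 cells, 2,000/well, plated overnight at 37 C; compound added for 5 hr at 37 C. Viability read in the same wells as the bla reporter, by CellTiter-Glo luminescence after 30 min at room temperature.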

[3] = qHTS assay to identify small molecule agonists of the endoplasmic reticulum stress response signaling pathway - cell viability counter screen (AID 1159517); conditions: ESRE-bla HeLa viability, CellTiter-Glo luminescence, 5 h; series mostly up to 61 µM;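 further: HeLa cells carrying an ER stress response element beta-lactamase reporter; nearly all actives have a fitted effect of over 50% in size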
Procedure, shortened: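 Luminescence readout: CellTiter-Glo, 30 min RT, same wells as the ESRE-bla reporter read. HeLa ESRE-bla, 1,500 cells/well, o/n 37 C; cpd 5 hr 37 C/5% CO2.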

[4] = qHTS assay to identify small molecule antagonists of the retinoid-related orphan receptor gamma (ROR-gamma) signaling pathway - cell viability counter screen (AID 1159520; active means well fitted curve in the direction sought with a large enough effect in the repeat runs; an effect the other way counts as inactive or inconclusive; further: nearly all actives have a fitted effect of over 50% in size); conditions: Tet-on RORgamma CHO cells viability, ATP luminescence, 16 h; series mostly up to 92.4 µM
Procedure, shortened: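 Tet-on ROR gamma CHO cells (1,000/well) were plated 4 hr, given compounds in DMSO for 2 hr at 37 C, then induced with 1 uM final doxycycline for 16 hr. Viability was read as ATP by CellTiter-Glo luminescence after 30 min.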

[5] = qHTS assay to identify small molecule agonists of the AP-1 signaling pathway - cell viability counter screen (AID 1159525); conditions: ME-180 AP-1-bla cells viability, ATP luminescence, 5 h; series mostly up to 76.8 µM; further: nearly all actives have a fitted effect of over 55% in size
Procedure, shortened: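 ME-180 AP-1-bla, 2500 cells/well, Opti-MEM + 0.5% dialyzed FBS; overnight 37 °C; cpd 15-pt titration, 5 h 37 °C; CellTiter-Glo 30 min RT; luminescence read; normalised to TOAB and DMSO controls.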

[6] = qHTS assay to identify small molecule agonists of the AP-1 signaling pathway (AID 1159526); conditions: ME-180 (cervical carcinoma) AP-1-bla reporter, beta-lactamase FRET ratio, 5 h; series mostly up to 76.8 µM
[7] = biological target: Retinoic acid receptor RXR-alpha (Homo sapiens) (UniProt P19793); assay: qHTS assay to identify small molecule agonists of the RXR signaling pathway (AID 1159527); conditions: HEK293T RXRa-UAS-bla, beta-lactamase ratio, 16 h; series mostly up to 76.8 µM; further: nearly all actives have a fitted effect of over 35% in size; further: potency means the concentration at half of the fitted maximal effect
Sequence of Retinoic acid receptor RXR-alpha (Homo sapiens) (P19793 whole entry, looked up): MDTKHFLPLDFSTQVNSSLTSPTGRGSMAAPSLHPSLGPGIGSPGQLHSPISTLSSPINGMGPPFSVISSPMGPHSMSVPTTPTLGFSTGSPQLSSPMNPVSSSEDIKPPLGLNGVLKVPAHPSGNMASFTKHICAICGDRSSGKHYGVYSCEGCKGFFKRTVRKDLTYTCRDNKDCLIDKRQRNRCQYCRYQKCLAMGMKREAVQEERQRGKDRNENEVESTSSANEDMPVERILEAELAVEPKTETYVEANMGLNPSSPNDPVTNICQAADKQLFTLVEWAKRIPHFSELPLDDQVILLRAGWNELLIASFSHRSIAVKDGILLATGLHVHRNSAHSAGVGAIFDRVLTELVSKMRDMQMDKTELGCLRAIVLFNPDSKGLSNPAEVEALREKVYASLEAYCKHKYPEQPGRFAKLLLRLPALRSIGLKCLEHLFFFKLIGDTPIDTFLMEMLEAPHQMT
Procedure, shortened: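 Reporter activation is measured as beta-lactamase activity via FRET substrate cleavage (emission 460/530 nm) in HEK 293T cells expressing an RXR-alpha-driven bla construct, following 16 hr compound exposure at 37 C.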

[8] = qHTS assay to identify small molecule agonists of the vitamin D receptor (VDR) signaling pathway - cell viability counter screen (AID 743224; active means well fitted curve in the direction sought with a large enough effect in the repeat runs; an effect the other way counts as inactive or inconclusive; further: nearly all actives have a fitted effect of over 50% in size); conditions: VDR-bla HEK293T viability, CellTiter-Glo luminescence, 16 h; series mostly up to 62.6 µM
Procedure, shortened: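 VDR-bla cells, 4 h after plating, exposed to compounds for 16 h at 37C; viability then read in the same wells as CellTiter-Glo luminescence after 30 min at room temperature, following the bla FRET read.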

[9] = biological target: Nuclear receptor ROR-gamma (Homo sapiens) (UniProt P51449); assay: qHTS assay to identify small molecule antagonists of the retinoid-related orphan receptor gamma (ROR-gamma) signaling pathway (AID 1159521; active means well fitted curve in the direction sought with a large enough effect in the repeat runs; an effect the other way counts as inactive or inconclusive); conditions: Tet-on RORgamma CHO cells, RORE-luciferase, 16 h; series mostly up to 92.4 µM
Procedure, shortened: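 Readout: ONE-Glo luciferase luminescence, 30 min at room temperature. System: Tet-on RORγ CHO, RORE-LUC. Sequence: compound 2 h, doxycycline 1 uM final, 16 h at 37 C.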

C=C(C)C(=O)OCC
Potency [1]: inactive | Potency [2]: inactive | Potency [3]: inactive | Potency [4]: inactive | Potency [5]: inactive | Potency [6]: inactive | Potency [7]: inactive

COc1cc(C(=O)OCCCN2CCCN(CCCOC(=O)c3cc(OC)c(OC)c(OC)c3)CC2)cc(OC)c1OC
Potency [8]: inactive | Potency [2]: inactive | Potency [3]: inactive | Potency [9]: inactive | Potency [5]: inactive | Potency [6]: inactive

CCC(C)(C)CC
Potency [1]: inactive | Potency [2]: inactive | Potency [4]: inactive | Potency [9]: inactive | Potency [7]: inactive

CCOC(=O)COC(=O)c1cc(Oc2ccc(C(F)(F)F)cc2Cl)ccc1[N+](=O)[O-]
Potency [1]: inactive | Potency [2]: inactive | Potency [3]: inactive | Potency [4]: inactive | Potency [5]: inactive | Potency [6]: inactive | Potency [7]: 24.5 µM (active)

O=S(c1cc(Cl)cc(Cl)c1O)c1cc(Cl)cc(Cl)c1O
Potency [1]: inactive | Potency [2]: inactive | Potency [3]: inactive | Potency [4]: inactive | Potency [5]: inactive

Brc1c2ccccc2c(Br)c2ccccc12
activity change, negative = cytotoxicity [8]: 13.8% [at 5.95 µM] | viability change, negative = cytotoxic [1]: -26.5% [at 6.95 µM] | activity, negative = cytotoxic [2]: -0.607% [at 6.95 µM] | activity change, negative = cytotoxicity [3]: -1.22% [at 6.95 µM] | activity, negative = cytotoxicity [4]: 12% [at 8.39 µM] | viability change, negative = cytotoxic [5]: 0.0847% [at 6.97 µM] | activation [6]: -11.4% [at 6.97 µM]

c1ccc(CNCCNCc2ccccc2)cc1
Potency [8]: inactive | Potency [1]: inactive | Potency [2]: inactive | Potency [3]: inactive | Potency [4]: inactive | Potency [9]: inactive | Potency [6]: inactive

CCOC(=O)Cc1cccc2ccccc12
Potency [8]: inactive | Potency [1]: inactive | Potency [2]: inactive | Potency [3]: inactive | Potency [4]: inactive | Potency [5]: inactive | Potency [6]: inactive | Potency [7]: inactive

NS(=O)(=O)c1ccc(N2CCCCS2(=O)=O)cc1
Potency [8]: inactive | Potency [1]: inactive | Potency [2]: inactive | Potency [3]: inactive | Potency [4]: inactive | Potency [5]: inactive | Potency [6]: inactive | Potency [7]: inactive

OCc1cc(C(O)CNCCCCCCOCCCCc2ccccc2)ccc1O (configuration not stated)
Potency [2]: inactive | Potency [3]: inactive | Potency [4]: inactive | Potency [5]: inactive

CC(C)(C)OCC1CO1 (configuration not stated)
Potency [8]: inactive | Potency [1]: inactive | Potency [2]: inactive | Potency [3]: inactive | Potency [4]: inactive | Potency [5]: inactive | Potency [6]: inactive | Potency [7]: inactive
